In PubChem BioAssay (NCI):
About 83,000 compounds went through this panel and 20% of them were active in at least one assay; those are over-represented in the sample as a whole.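 Percent growth is the endpoint: 0 to 100 indicates growth inhibition (40 means 60% inhibition), 0 means no net growth, and negative values indicate cell death.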 The source made the active and inactive calls. Rule for the calls: active = growth percent below 10; inactive = the rest.

Assays:
Experiment in all cases: NCI-60 one-dose screen, 48 h (100 = growth as untreated, 0 = no growth, -100 = all killed)
Conditions in all cases: 10 µM
NCI-H23 lung = tested on: NCI-H23 lung
NCI-H226 lung = tested on: NCI-H226 lung
NCI-H322M lung = tested on: NCI-H322M lung
HOP-62 NSCLC = tested on: HOP-62 NSCLC
NCI-H460 lung = tested on: NCI-H460 lung
HOP-92 NSCLC = tested on: HOP-92 NSCLC
A549/ATCC NSCLC = tested on: A549/ATCC NSCLC
786-0 renal = tested on: 786-0 renal
COLO 205 colon = tested on: COLO 205 colon
NCI-H522 lung = tested on: NCI-H522 lung

Measured: growth

O=C(OCC(O)C1OC(c2ccccc2)OC(COC(=O)c2ccccc2)C1O)c1ccccc1 (configuration not stated)
inactive: NCI-H23 lung 111% | NCI-H226 lung 99.6% | NCI-H322M lung 109% | HOP-62 NSCLC 99% | NCI-H460 lung 104% | HOP-92 NSCLC 89.8% | A549/ATCC NSCLC 94.8% | 786-0 renal 111% | COLO 205 colon 99.9%

C/C(=N\NC(=O)c1ccccc1N)c1ccccc1O
active: COLO 205 colon 9.89%
inactive: NCI-H23 lung 38.7% | NCI-H226 lung 52.8% | NCI-H322M lung 26.4% | HOP-62 NSCLC 43.3% | NCI-H460 lung 23.5% | HOP-92 NSCLC 18.2% | A549/ATCC NSCLC 28.2% | 786-0 renal 60.6%

Cc1cc2nc(CC(=O)c3ccccc3)c(=O)[nH]c2cc1C
inactive: NCI-H23 lung 84% | NCI-H226 lung 87% | NCI-H322M lung 98.7% | HOP-62 NSCLC 96.2% | NCI-H460 lung 97.9% | HOP-92 NSCLC 88.5% | A549/ATCC NSCLC 105% | 786-0 renal 98.3% | COLO 205 colon 114%

CC(=O)N(C)c1ccc([N+](=O)[O-])cc1
inactive: NCI-H23 lung 101% | NCI-H226 lung 105% | NCI-H322M lung 114% | HOP-62 NSCLC 111% | NCI-H460 lung 117% | HOP-92 NSCLC 94.5% | A549/ATCC NSCLC 106% | 786-0 renal 105% | COLO 205 colon 114%

Cc1ccc(/C=C2\SC(=S)N(c3ccc(F)cc3)C2=O)o1
inactive: NCI-H23 lung 88.3% | NCI-H226 lung 72.4% | NCI-H322M lung 90.2% | HOP-62 NSCLC 83.1% | NCI-H460 lung 33.7% | NCI-H522 lung 70.6% | A549/ATCC NSCLC 87.5% | 786-0 renal 40.2% | COLO 205 colon 92.4%

CCCCC1(CC)COC(CCC)OC1 (configuration not stated)
inactive: NCI-H23 lung 111% | NCI-H226 lung 98% | NCI-H322M lung 117% | HOP-62 NSCLC 95.9% | NCI-H460 lung 115% | HOP-92 NSCLC 79.7% | A549/ATCC NSCLC 103% | COLO 205 colon 114%

CCCC(=O)c1cc(C)ccc1OC
inactive: NCI-H23 lung 108% | NCI-H226 lung 99.7% | NCI-H322M lung 126% | HOP-62 NSCLC 101% | NCI-H460 lung 106% | HOP-92 NSCLC 81.5% | A549/ATCC NSCLC 111% | COLO 205 colon 112%

CCCOC(=O)C(O)c1ccccc1 (configuration not stated)
inactive: NCI-H23 lung 106% | NCI-H226 lung 105% | NCI-H322M lung 132% | HOP-62 NSCLC 99.8% | NCI-H460 lung 107% | HOP-92 NSCLC 95% | A549/ATCC NSCLC 126% | COLO 205 colon 115%

CCOC(=O)/C(C#N)=C/c1cccc(C)c1
inactive: NCI-H23 lung 99.5% | NCI-H226 lung 109% | NCI-H322M lung 95% | HOP-62 NSCLC 101% | NCI-H460 lung 103% | HOP-92 NSCLC 83.8% | A549/ATCC NSCLC 95.5% | 786-0 renal 98.3% | COLO 205 colon 119%

N#CSc1cc(S(N)(=O)=O)ccc1N
inactive: NCI-H23 lung 104% | NCI-H226 lung 108% | NCI-H322M lung 114% | HOP-62 NSCLC 104% | NCI-H460 lung 114% | HOP-92 NSCLC 135% | A549/ATCC NSCLC 102% | COLO 205 colon 113%

CCCCCCCCOC(=O)c1ccccn1
inactive: NCI-H23 lung 91.5% | NCI-H226 lung 104% | NCI-H322M lung 98.9% | HOP-62 NSCLC 93.5% | NCI-H460 lung 109% | HOP-92 NSCLC 107% | A549/ATCC NSCLC 107% | COLO 205 colon 106%

Cc1ccc(C(=O)N/N=C/c2ccc3c(c2)OCO3)cc1
inactive: NCI-H23 lung 91% | NCI-H226 lung 101% | NCI-H322M lung 98.8% | HOP-62 NSCLC 97.5% | NCI-H460 lung 96.6% | NCI-H522 lung 80.9% | A549/ATCC NSCLC 97.7% | 786-0 renal 99.8% | COLO 205 colon 113%

C#CC(C)(O)c1ccc(Cl)cc1 (configuration not stated)
inactive: NCI-H23 lung 92.4% | NCI-H226 lung 78.2% | NCI-H322M lung 99.9% | HOP-62 NSCLC 84.6% | NCI-H460 lung 104% | NCI-H522 lung 91.4% | A549/ATCC NSCLC 99.2% | 786-0 renal 95.5% | COLO 205 colon 103%

O=C(CCl)Nc1ccc2c(c1)C(=O)c1ccc(NC(=O)CCl)cc1C2=O
active: NCI-H23 lung -68.7% | NCI-H226 lung -11.6% | NCI-H322M lung -36.5% | HOP-62 NSCLC -64.7% | NCI-H460 lung -45.9% | NCI-H522 lung -65.2% | A549/ATCC NSCLC 0.12% | 786-0 renal -66.9% | COLO 205 colon -50.8%

Nc1ncnc2[nH]ncc12
inactive: NCI-H23 lung 17.7% | NCI-H226 lung 34.8% | HOP-62 NSCLC 20.9% | NCI-H460 lung 12.3% | A549/ATCC NSCLC 23% | COLO 205 colon 10.8%
active: NCI-H322M lung 0.523% | HOP-92 NSCLC -21.4%

COC(=O)C(O)c1ccccc1 (configuration not stated)
inactive: NCI-H23 lung 106% | NCI-H226 lung 107% | NCI-H322M lung 125% | HOP-62 NSCLC 105% | NCI-H460 lung 105% | HOP-92 NSCLC 95.6% | A549/ATCC NSCLC 115% | COLO 205 colon 111%

OCC1OC(OC2C(O)C(CO)OC2(CO)OC2OC(CO)C(O)C(O)C2O)C(O)C(O)C1O (configuration not stated)
inactive: NCI-H23 lung 103% | NCI-H226 lung 115% | NCI-H322M lung 120% | HOP-62 NSCLC 98.6% | NCI-H460 lung 111% | HOP-92 NSCLC 90.3% | A549/ATCC NSCLC 98% | COLO 205 colon 117%

CC1CCCC(CC(N)=O)CC1 (configuration not stated)
inactive: NCI-H23 lung 102% | NCI-H226 lung 98.7% | NCI-H322M lung 112% | HOP-62 NSCLC 94.9% | NCI-H460 lung 98.8% | NCI-H522 lung 88.1% | A549/ATCC NSCLC 92.8% | 786-0 renal 110% | COLO 205 colon 107%

O=C1c2ccccc2C(=O)N1OCc1ccccc1
inactive: NCI-H23 lung 111% | NCI-H226 lung 91.4% | NCI-H322M lung 93.4% | HOP-62 NSCLC 95.4% | NCI-H460 lung 113% | NCI-H522 lung 96.5% | A549/ATCC NSCLC 122% | 786-0 renal 99.5% | COLO 205 colon 108%

COc1ccc2c(NCCCCCCCCNc3c4ccccc4nc4cc(OC)ccc34)c3ccccc3nc2c1
active: NCI-H23 lung -92.2% | NCI-H226 lung -65.3% | NCI-H322M lung -74.3% | HOP-62 NSCLC -99.2% | NCI-H460 lung -100% | NCI-H522 lung -74.1% | A549/ATCC NSCLC -64.7% | 786-0 renal -100% | COLO 205 colon -100%

CC(C)OC(C(=O)O)c1ccccc1 (configuration not stated)
inactive: NCI-H23 lung 101% | NCI-H226 lung 108% | NCI-H322M lung 117% | HOP-62 NSCLC 91.1% | NCI-H460 lung 109% | HOP-92 NSCLC 81.3% | A549/ATCC NSCLC 105% | COLO 205 colon 111%

N#CCCc1ccc(O)cc1
inactive: NCI-H23 lung 117% | NCI-H226 lung 102% | NCI-H322M lung 102% | HOP-62 NSCLC 104% | NCI-H460 lung 103% | HOP-92 NSCLC 108% | 786-0 renal 104% | COLO 205 colon 114%

COc1cc2c(cc1OC)[C@H](C(=O)O)[C@@H](c1ccc(OC(C)C)c(OC)c1)N(C)C2=O
inactive: NCI-H23 lung 96.8% | NCI-H226 lung 89.9% | NCI-H322M lung 83.5% | HOP-62 NSCLC 92.4% | NCI-H460 lung 105% | HOP-92 NSCLC 83.3% | A549/ATCC NSCLC 106% | 786-0 renal 100% | COLO 205 colon 118%

Cc1nc2ccccc2c(C(=O)O)c1O
inactive: NCI-H23 lung 104% | NCI-H226 lung 91% | NCI-H322M lung 117% | HOP-62 NSCLC 88.3% | NCI-H460 lung 110% | NCI-H522 lung 104% | A549/ATCC NSCLC 103% | 786-0 renal 103%

c1cc2cccc3c4cccc5cccc(c(c1)c23)c54
inactive: NCI-H23 lung 101% | NCI-H226 lung 98.8% | NCI-H322M lung 119% | HOP-62 NSCLC 97.7% | NCI-H460 lung 109% | HOP-92 NSCLC 89.6% | A549/ATCC NSCLC 125% | COLO 205 colon 104%

COc1ncnc2c1cnn2C
inactive: NCI-H23 lung 106% | NCI-H226 lung 106% | NCI-H322M lung 116% | HOP-62 NSCLC 94.4% | NCI-H460 lung 106% | HOP-92 NSCLC 99.9% | A549/ATCC NSCLC 105% | COLO 205 colon 104%

Cc1ccc(/C(C#N)=C/c2ccc3c(c2)OCO3)cc1
inactive: NCI-H23 lung 71.2% | NCI-H226 lung 85.9% | NCI-H322M lung 78.8% | HOP-62 NSCLC 78.2% | NCI-H460 lung 71.3% | NCI-H522 lung 51.4% | A549/ATCC NSCLC 57.5% | 786-0 renal 104% | COLO 205 colon 65.8%

CN(C)c1ccc2nc3ccc(=N)cc-3sc2c1
inactive: NCI-H23 lung 14.7% | NCI-H226 lung 77.1% | NCI-H322M lung 85.4% | HOP-62 NSCLC 54.4% | NCI-H460 lung 56.7% | NCI-H522 lung 14.7% | A549/ATCC NSCLC 13.6% | 786-0 renal 66.2%

O=C(NC1CCCCC1)OCc1c(COC(=O)NC2CCCCC2)c(-c2ccc(Cl)c(Cl)c2)n2c1CCC2
inactive: NCI-H23 lung 22.7% | NCI-H322M lung 48.6% | HOP-62 NSCLC 27.4% | COLO 205 colon 31.8%
active: NCI-H226 lung 2.9% | NCI-H460 lung 3.73% | HOP-92 NSCLC -1.46% | 786-0 renal 8.95%

Cc1cc(C)c(CC(=O)O)c(C)c1
inactive: NCI-H23 lung 100% | NCI-H226 lung 99.8% | NCI-H322M lung 100% | HOP-62 NSCLC 107% | NCI-H460 lung 105% | HOP-92 NSCLC 90.5% | A549/ATCC NSCLC 104% | COLO 205 colon 108%

CC(O)COc1ccc(-c2ccccc2)cc1 (configuration not stated)
inactive: NCI-H23 lung 108% | NCI-H226 lung 104% | NCI-H322M lung 112% | HOP-62 NSCLC 102% | NCI-H460 lung 99.2% | HOP-92 NSCLC 92.7% | A549/ATCC NSCLC 107% | COLO 205 colon 110%

CC(C)(N)COS(=O)(=O)O
inactive: NCI-H23 lung 116% | NCI-H226 lung 104% | NCI-H322M lung 115% | HOP-62 NSCLC 98.3% | NCI-H460 lung 103% | HOP-92 NSCLC 87.6% | 786-0 renal 94.7% | COLO 205 colon 105%

CC(=O)Nc1ccc(NC(C)=O)c2c1C(=O)c1ccccc1C2=O
inactive: NCI-H23 lung 89.5% | NCI-H226 lung 81.7% | NCI-H322M lung 89.1% | HOP-62 NSCLC 81.9% | NCI-H460 lung 102% | NCI-H522 lung 89.3% | A549/ATCC NSCLC 96.2% | 786-0 renal 91% | COLO 205 colon 87.6%

Cc1cc(C(C)(C)C)cc(C)c1Br
inactive: NCI-H23 lung 104% | NCI-H226 lung 111% | NCI-H322M lung 121% | HOP-62 NSCLC 99.8% | NCI-H460 lung 103% | HOP-92 NSCLC 75.5% | A549/ATCC NSCLC 109% | COLO 205 colon 112%
